Assay results published in PubChem BioAssay (NCI).
Compounds without any hit were thinned out: in the full panel of roughly 79,000, 15% have a hit. Cut-off read from the data, not from the text of the source: active = growth inhibition above about 70%; inactive = the rest.

Tests used:
[1] = NCI Yeast Anticancer Drug Screen. Data for the rad50 strain (AID 155);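 note: 0% = growth of vehicle-only cultures of the same strain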; settings: S. cerevisiae rad50 strain growth inhibition, stronger effect = higher value; at 50.0 µM unless noted
In short: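 Genetically altered yeast (DNA repair pathway); compound treatment; growth inhibition vs vehicle ctrl.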

[2] = NCI Yeast Anticancer Drug Screen. Data for the mec2-1 strain (AID 157); settings: S. cerevisiae mec2-1 strain, stronger effect = higher value; at 50.0 µM unless noted
In short: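 Mutant yeast (mec2-1) grown with compound; growth inhibition relative to vehicle control reported.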

[3] = NCI Yeast Anticancer Drug Screen. Data for the sgs1 mgt1 strain (AID 161);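 note: 0% = growth of cultures given vehicle only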; settings: S. cerevisiae sgs1 mgt1 strain, stronger effect = higher value; at 50.0 µM unless noted
In short: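 Growth of a repair-deficient yeast mutant was monitored after compound treatment and expressed as inhibition relative to vehicle-treated cultures.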

[4] = NCI Yeast Anticancer Drug Screen. Data for the cln2 rad14 strain (AID 165);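 note: 0% = growth equal to vehicle treated cultures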; settings: S. cerevisiae cln2 rad14 strain, stronger effect = higher value; at 50.0 µM unless noted
In short: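 Readout is yeast growth inhibition versus vehicle-treated controls, using a strain with cln2 and rad14 alterations exposed to compound.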

[5] = NCI Yeast Anticancer Drug Screen. Data for the bub3 strain (AID 167); settings: S. cerevisiae bub3 mutant strain, stronger effect = higher value; at 50.0 µM unless noted
In short: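 Yeast carrying a defined mutation is treated with each compound, and growth is compared with that of vehicle-exposed cells to give inhibition.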

[6] = NCI Yeast Anticancer Drug Screen. Data for the mlh1 rad18 strain (AID 175); settings: S. cerevisiae mlh1 rad18 strain growth inhibition, stronger effect = higher value; at 50.0 µM unless noted
In short: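 Genetically defined yeast (DNA repair-deficient) exposed to compounds; growth inhibition determined relative to vehicle.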

Measured: growth inhibition

CSc1ccc(C)cc1
inactive: [1] 30.6% | [2] -15.2% | [3] -24.5% | [4] -21.6% | [5] -9.35% | [6] 26.7%

CC(=O)N(C)c1ccccc1
inactive: [1] -19.2% | [2] -20.9% | [3] -16.4% | [4] -40.5% | [5] -8.45% | [6] -7.55%

CC1=C(C)CC2(CCCCC2=O)S(=O)C1 (configuration not stated)
inactive: [1] -34.8% | [2] -28.8% | [3] -9.85% | [4] 11.1% | [5] 15.8% | [6] 2.55%

CCOC(Cc1ccccc1)OCC
inactive: [1] 20.9% | [2] 19.9% | [3] 18.4% | [4] -0.7% | [5] 10.9% | [6] 12.7%

O=C(Oc1ccc(O)cc1)N(c1cccc2ccccc12)c1cccc2ccccc12
inactive: [1] 38% | [2] 18.1% | [3] 40.6% | [4] 22.4% | [5] 66% | [6] 44.2%

N#CC(c1ccccc1)c1ccc2ccccc2n1 (configuration not stated)
inactive: [1] 23.6% | [2] 7.4% | [3] 10.8% | [4] 2.6% | [5] 33.5% | [6] -0.9%

CN(C)CCOC(=O)C1C2CC3OC(=O)C1C3C2 (configuration not stated)
inactive: [1] -2.4% | [2] -13.6% | [3] 17.5% | [4] -5% | [5] 7.25% | [6] -19.4%

CCOC(=O)CSc1nc(-c2ccccc2)c(C#N)c(=O)[nH]1
inactive: [1] 3.05% | [2] 1.2% | [3] -5.4% | [4] 13.2% | [5] 2.6% | [6] -61%

Cc1ccnc(NC#N)n1
inactive: [1] 14.8% | [2] 13.6% | [3] 21.6% | [4] 19.1% | [5] 19.4% | [6] 14.8%

N#C/C(=C\c1ccco1)C1CCC([N+](=O)[O-])CC1 (configuration not stated)
inactive: [1] -5.05% | [2] -1.5% | [3] 4.35% | [4] -101% | [5] 2.85% | [6] -4.85%

CCN(CC)CCOc1ccc(N2C(=O)c3cc(OC)c(OC)cc3C2=O)cc1
inactive: [1] -23.4% | [2] -19% | [3] -14.9% | [4] 5.25% | [5] -32.1% | [6] -34.5%

COc1ccc(NC2Oc3cc4c(cc3C(c3cc(OC)c(O)c(OC)c3)C2C)OCO4)cc1 (configuration not stated)
inactive: [1] 5.1% | [2] 0.1% | [3] -6.15% | [4] 2.65% | [5] 6.6% | [6] 4.8%

Cc1[nH]nc2c1C(=O)C=C(N(CCO)c1ccccc1)C2=O
inactive: [1] -24.6% | [2] 5.35% | [3] 2.25% | [4] 11.2% | [5] -11.9% | [6] -6.55%

Cc1cc(C)c2c(=O)n(-c3ccccc3C)c(=S)n(-c3ccccc3C)c2n1
inactive: [1] 31.4% | [2] 8.35% | [3] 2.25% | [4] 1.95% | [5] -4.1% | [6] 24.7%

O=C1CN(c2cccc(Cl)c2)C(=O)CN1/N=C/c1ccco1
inactive: [1] 18.9% | [2] -14.5% | [3] 18% | [4] 12.7% | [5] 23.8% | [6] 22.1%

Clc1c(Cl)c(Cl)c(C[n+]2c(Cl)sc3ccccc32)c(Cl)c1Cl
inactive: [1] 12.6% | [2] 10.2% | [3] 5.05% | [4] -6.6% | [5] 10.3% | [6] 6.2%

Nc1ccc2c(c1)C(=O)c1cc(Cl)cc(Cl)c1-2
inactive: [1] 0% | [2] -4.75% | [3] -0.5% | [4] -44% | [5] 7.05% | [6] 2.25%

C(=C1CCCCC1)c1ccccn1
inactive: [1] -9.2% | [2] 24.9% | [3] -10.7% | [4] -23.3% | [5] -18.8% | [6] -24.9%

O=P(O)(O)OP(=O)(O)O
inactive: [1] -15.3% | [2] -15.1% | [3] -2.4% | [4] -12.1% | [5] -54.6% | [6] 25.8%

c1ccc(CNc2nnnc3ccccc23)cc1
inactive: [1] -2.75% | [2] -1.45% | [3] -2.4% | [4] -30.8% | [5] -14.5% | [6] 2.2%

Cc1cc(C)c(C(=O)c2cccc(C)c2C(=O)O)c(C)c1
inactive: [1] 4% | [2] -20.8% | [3] 7.85% | [4] 14.1% | [5] 9.85% | [6] 18%

C/C(=N\N/C=N/S(=O)(=O)c1ccccc1)c1ccccc1
inactive: [1] -12.2% | [2] 4.55% | [3] -6.35% | [4] 5.6% | [5] 0.55% | [6] -1.55%

CCOC(=O)c1ccc2c(c1)C(=O)c1cc([N+](=O)[O-])ccc1-2
inactive: [1] 2.85% | [2] 13.2% | [3] 4.8% | [4] 10.6% | [5] 26.7% | [6] 23.1%

OC(CN1CCCCC1)c1cc(-c2ccccc2)no1 (configuration not stated)
inactive: [1] 31.8% | [2] 11.6% | [3] 33.5% | [4] 24.6% | [5] 23.6% | [6] 16.4%

NC(=O)C(c1ccccc1)C1(O)CCCCC1 (configuration not stated)
inactive: [1] 7.7% | [2] 5.7% | [3] 9.7% | [4] 6.95% | [5] 3.2% | [6] 11.4%

CCC1CC(=O)c2ccccc2O1 (configuration not stated)
inactive: [1] 0.65% | [2] 9.55% | [3] -20.4% | [4] -2.55% | [5] 5.4% | [6] 0.4%

CCOc1ccc(NC(=O)C(=O)CC(=O)c2c(C)n([O-])c3ccccc3[n+]2=O)cc1
inactive: [1] -5.95% | [2] 3.8% | [3] -34.5% | [4] 7.2% | [5] 0.1% | [6] -10.8%

C=C1c2nc3ccccc3n2C=C(c2ccc(C)cc2)N1c1ccc(C)cc1
inactive: [1] 24.6% | [2] 18% | [3] 16.2% | [4] 25% | [5] 11.2% | [6] 29.8%

O=C1C2(c3ccccc3)CCC1(c1ccccc1)C(c1ccccc1)=C2c1ccccc1
inactive: [1] 40.1% | [2] 26.9% | [3] 7.25% | [4] 23.9% | [5] 3.05% | [6] 37.5%

O=C(NO)/C(CC(=O)c1cccc(O)c1)=N\O
inactive: [1] -7.05% | [2] 10.1% | [3] -7.35% | [4] -8.55% | [5] -11.1% | [6] 5.5%

COc1cc2cnc(-c3ccccc3)c(O)c2cc1OC
inactive: [1] 12.3% | [2] -5.25% | [3] 12% | [4] 1.3% | [5] 40.1% | [6] -6.55%

CCC(C(N)=O)c1ccccc1 (configuration not stated)
inactive: [1] -16.3% | [2] -5.65% | [3] 13.9% | [4] -6.75% | [5] -3.9% | [6] -3.6%

Nn1c(NNC(=O)C(=O)Nc2cc(Cl)c(Cl)cc2Cl)n[nH]c1=S
inactive: [1] -6.05% | [2] -16.1% | [3] -6.45% | [4] 23.8% | [5] 19.2% | [6] 1.4%

Cc1ccc2sccc(=O)c2c1
inactive: [1] 1.05% | [2] -2.1% | [3] -8.95% | [4] -12.8% | [5] -5.95% | [6] 7.6%

C#CCN(Cc1ccc2nc(-c3ccccc3)c(Cl)nc2c1)c1cc(OC)c(OC)c(OC)c1
inactive: [1] 14.8% | [2] -12.6% | [3] -16.9% | [4] -23.4% | [5] -26.1% | [6] 4.75%

Cc1ccccc1C(=O)NC(O)(C(F)(F)F)C(F)(F)F
inactive: [1] 2.4% | [2] 10.2% | [3] 14.6% | [4] 32.9% | [5] 16.9% | [6] 5.05%

CC(=O)NC(CCC(C)C)C(=O)O (configuration not stated)
inactive: [1] -0.05% | [2] 25.2% | [3] 4.75% | [4] -13.6% | [5] 15.6% | [6] -7.35%

O=[N+]([O-])c1cc(COc2ccc(Cl)c(Cl)c2)ccc1Cl
inactive: [1] 1.8% | [2] 30.3% | [3] 38.5% | [4] -0.95% | [5] 46.4% | [6] 35.8%

C(/C=N/NC1=NCCN1)=N\NC1=NCCN1
inactive: [1] 42% | [2] 18.1% | [3] 28.4% | [4] 2.85% | [5] 36.6% | [6] 41.5%

CCOC(=O)CC(=O)Cc1ccccc1
inactive: [1] -23.3% | [2] -16.6% | [3] -6.25% | [4] -43.8% | [5] -13.2% | [6] -19.1%

C1CSCCSS[C@@H]2CCCCC2SC1 (some centres not stated)
inactive: [1] -12.8% | [2] -25.1% | [3] -0.55% | [4] -11.9% | [5] -12.1% | [6] -17.1%

C/C=C/C#C/C=C1/C=CC(=O)O1
inactive: [1] -5.95% | [2] -1.35% | [3] -7.2% | [4] 37.1% | [5] 34.2% | [6] 10.1%
